{"source": "PubChem BioAssay (NCI)", "note": "Where “and” joins values, the source holds several entries; their conditions need not be identical. Equal values may be shown once. The panel holds about 83,000 compounds, 20% with a hit somewhere; the sample as a whole holds those more often.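 Percent growth is the endpoint: 0 to 100 indicates growth inhibition (40 means 60% inhibition), 0 means no net growth, and negative values indicate cell death.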 Calls of active or inactive are those of the source. How the source made its calls: active means growth percent below 10; inactive means the rest.", "data": [{"test_system": "HL-60(TB) leukemia", "assay": "NCI-60 one-dose screen, 48 h (100 = growth as untreated, 0 = no growth, -100 = all killed)", "details": "10 µM unless noted", "values": [{"compound": "COC(=O)C(CSC(c1ccccc1)(c1ccccc1)c1ccccc1)NC(=O)C(CC(N)=O)NC(=O)OCc1ccccc1", "note": "(centres undefined)", "growth": "-7.75% (active)"}, {"compound": "CC1(C)CC[C@]2(C(=O)O)CC[C@]3(C)C(=CC[C@@H]4[C@@]5(C)C/C(=C/O)C(=O)C(C)(C)[C@@H]5CC[C@]43C)[C@@H]2C1", "growth": "4.77% (active)"}, {"compound": "CC(C)Cn1cnc2c3ccccc3nc(NCn3nc(-c4cc(Cl)cc(Cl)c4Cl)oc3=S)c21", "growth": "43.8% (inactive)"}, {"compound": "CCN1Cc2c(/C=C/c3ccccc3)nc3ccc(OC)cc3c2N(c2cccc(Cl)c2)C1", "growth": "23.6% (inactive)"}, {"compound": "N[C@H]1CN(C(=O)c2cc3cc(Br)c(F)c(F)c3[nH]2)C[C@@H]1O", "growth": "98.5% (inactive)"}, {"compound": "COC1C(OC(N)=O)C(O)C(Oc2ccc3c(O)c(NC(=O)c4ccc(O)c(CC=C(C)C)c4)c(=O)oc3c2C)OC1(C)C", "note": "(centres undefined)", "growth": "74% (inactive) and 106% (inactive)"}, {"compound": "COc1cc(CNC(=O)/C=C/C=C/c2ccc3c(c2)OCO3)ccc1OCc1cn(-c2ccc(C)c(C)c2)nn1", "growth": "84.4% (inactive)"}, {"compound": "O=C(N[C@@H]1CCCc2ccccc21)[C@H](CCC(=O)N1CCN(C2CCCCC2)CC1)N1C(=O)[C@@H](N2C(=O)OC[C@@H]2c2ccccc2)[C@H]1/C=C/c1ccccc1", "growth": "-8.1% (active)"}, {"compound": "C=C1C(=O)O[C@H]2[C@H]1CC/C(COC(=O)NC1CCC(O)CC1)=C\\CC[C@@]1(C)O[C@@H]21", "note": "(some centres undefined)", "growth": "70.6% (inactive) and 62.5% (inactive)"}, {"compound": "COc1ccc(-c2ccc(NC(=O)Nc3cccc(C(F)(F)F)c3)c(C)n2)cc1", "growth": "49.7% (inactive)"}, {"compound": "Cn1c(=O)c2[nH]c(CCCCC(=O)O)nc2n(C)c1=O", "growth": "60.6% (inactive)"}, {"compound": "Cc1ccc(S(=O)(=O)Nc2nc3ccccc3nc2Nc2ccc3nsnc3c2)cc1", "growth": "45.4% (inactive) and 37.2% (inactive)"}, {"compound": "OCC1CCC(O)C(CO)N1", "note": "(centres undefined)", "growth": "98.2% (inactive)"}, {"compound": "CC(=O)c1ccc2c(c1)c1ccccc1n2C", "growth": "84.1% (inactive)"}, {"compound": "CCOC(=O)C1=C(N)Oc2c(sc3c(F)cccc23)C1c1ccc(O)cc1", "note": "(centres undefined)", "growth": "18.4% (inactive)"}, {"compound": "[2H]C1([2H])[C@H](C)O[C@H](C)C([2H])([2H])N1c1ccc(NC(=O)c2cccc(-c3ccc(OC(F)(F)F)cc3)c2C)cn1", "growth": "56.3% (inactive)"}, {"compound": "CCCCOc1nc2ccccc2cc1/C=C/c1cc(/C=C/c2cc3ccccc3nc2OCCCC)n(-c2ccccc2)n1", "growth": "97.5% (inactive)"}, {"compound": "COc1ccc(-c2nn(-c3ccccc3)cc2/C=C2/SC(=S)N(C)C2=O)cc1", "growth": "95.8% (inactive)"}, {"compound": "Cc1ccc(/C=C2\\CN(C(=O)OC(C)(C)C)C/C(=C\\c3ccc(C)cc3)C2=O)cc1", "growth": "41.9% (inactive)"}, {"compound": "COc1cc2cc(Oc3ccc(NC(=O)Nc4ccc(Cl)c(C(F)(F)F)c4)cc3)c(C)nc2cc1OCCN1CCCCC1", "growth": "30.5% (inactive)"}, {"compound": "CN(C)C1CCN(C(=O)c2ccc(NC(=O)Nc3ccc(-c4nc(N5CCOCC5)nc(N5CCOCC5)n4)cc3)cc2)CC1", "growth": "1.8% [2.5 µM] (active)"}, {"compound": "CCCCCCCCCCCCSC(=NC)NC", "growth": "-37.6% (active) and 38.4% (inactive)"}, {"compound": "Cn1c2c(Cl)c(Cl)ccc2c2ccn3c(=O)c4ccccc4nc3c21", "growth": "106% (inactive)"}, {"compound": "COc1ccc(C(O)c2cc3c(N)c(C(=O)Nc4ccccc4)sc3nc2C)cc1", "note": "(centres undefined)", "growth": "-68.5% (active)"}, {"compound": "C[C@@H](c1ccc2c(c1)[nH]c1ccc(Cl)cc12)c1nc2ccccc2[nH]1", "growth": "91.3% (inactive)"}, {"compound": "CCOc1cccc(Nc2nc(N)nc3[nH]c4ccc(O)cc4c23)c1", "growth": "53% (inactive)"}, {"compound": "Cc1ccc(N)c(S(=O)(=O)O)c1", "growth": "74.5% (inactive)"}, {"compound": "O=C(Oc1cccc(OC(=O)c2ccccc2)c1)c1ccccc1", "growth": "73% (inactive) and 114% (inactive)"}, {"compound": "O=C1CSC(c2ccccc2Cl)N1c1nnc(Cn2cnnc2)o1", "note": "(centres undefined)", "growth": "-17.3% (active)"}, {"compound": "CC1=C(C(=O)OC(C)C)C(c2ccc3c(c2)OCO3)NC(=S)N1", "note": "(centres undefined)", "growth": "105% (inactive)"}, {"compound": "CCOC(=O)c1cc(C(=O)c2ccc(OC)c(OC)c2)n2ccncc12", "growth": "92% (inactive)"}, {"compound": "COc1ccc(-c2cn(-c3cccc(C(=O)/C=C/c4cc(OC)c(OC)c(OC)c4)c3)c(=O)[nH]2)cc1OC", "growth": "66.6% (inactive)"}, {"compound": "CSc1nc(N)c(CNC(C)c2ccccc2)c(=O)n1C", "note": "(centres undefined)", "growth": "81.1% (inactive)"}, {"compound": "CCN(CC)c1cc(C)c2cc(NC(=O)c3cccc(OC)c3)ccc2n1", "growth": "84.7% (inactive)"}]}]}
